Assay [1] addresses Progesterone receptor (Homo sapiens) (UniProt P06401). The assay is described as follows: qHTS assay to identify small molecule agonists of the progesterone receptor (PR) signaling pathway (AID 1346784; calls by dose curve; note: nearly all actives have a fitted effect of over 30% in size). To be noted: PR-UAS-bla HEK293T, beta-lactamase FRET ratio, 16 h; series mostly up to 92.4 µM. The gist of the method:
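Fluorescence from LiveBLAzer B/G FRET substrate cleavage (2 hr, RT) reported PR activation in PR-UAS-bla HEK 293T cells treated 16 hr at 37C/5% CO2 with compounds; medium contained 2% charcoal-stripped FBS.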
A general note: qHTS replaces the single test concentration by a dilution series.

The target is the same in assay [2]. The assay is described as follows: qHTS assay to identify small molecule antagonists of the progesterone receptor (PR) signaling pathway (AID 1346795; active = well fitted inhibition curve with a large enough effect in the signal ratio in the repeat runs, not every such curve was filed as active; the % refers to the signal ratio; note: potency is the fitted concentration of half-maximal effect). To be noted: PR-UAS-bla HEK293T, beta-lactamase FRET ratio, 16 h; series mostly up to 92.4 µM. The method, boiled down: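 Fluorescence intensity measured 2 hr after adding beta-lactamase FRET substrate to PR-UAS-bla HEK293T cells that had been co-treated 16 hr with compound and 1 nM R5020 (final concentration) in 2% charcoal-stripped FBS.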

A short description of assay [3]: qHTS assay to identify small molecule antagonists of the progesterone receptor (PR) signaling pathway - cell viability counter screen (AID 1346798). Note: nearly all actives have a fitted effect of over 50% in size. To be noted: PR-UAS-bla HEK293T viability, CellTiter-Glo luminescence, 16 h; series mostly up to 92.4 µM. The method, boiled down:
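CellTiter-Glo luminescence; PR-UAS-bla HEK293T, 3,000 cells/well; compound + R5020, 16 hr, 37C/5% CO2; 30 min RT before read.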

Assay [4] in a line: qHTS assay to identify small molecule agonists of the progesterone receptor (PR) signaling pathway - cell viability counter screen (AID 1346799; calls by dose curve; note: nearly all actives have a fitted effect of over 45% in size). To be noted: PR-UAS-bla HEK293T viability, CellTiter-Glo luminescence, 16 h; series mostly up to 92.4 µM. The gist of the method: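 In parallel with the beta-lactamase readout, cytotoxicity toward PR-UAS-bla HEK293T cells was measured by CellTiter-Glo luminescence following 16 hr compound incubation in 2% charcoal-stripped FBS medium.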

The nature of assay [5]: qHTS assay to identify small molecule antagonists of the TGF-beta/Smad signaling pathway - cell viability counter screen (AID 1346824). Note: nearly all actives have a fitted effect of over 50% in size. To be noted: SBE-bla HEK293T viability, CellTiter-Glo luminescence; series mostly up to 76.8 µM. The gist of the method:
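SBE-bla HEK 293T cells, incubated overnight, then compound plus 0.25 ng/mL TGF-beta1 (stock added) for 5 hr at 37 C. Viability was read in the same wells by CellTiter-Glo luminescence after 30 min at room temperature.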

Assay [6] can be described thus: qHTS assay to identify small molecule agonists of the TGF-beta/Smad signaling pathway (AID 1346859; active = well fitted activation curve with a large enough effect in the signal ratio in the repeat runs, not every such curve was filed as active; the % refers to the signal ratio). To be noted: SBE-bla HEK293T, TGF-beta/Smad beta-lactamase reporter, 5 h; series mostly up to 76.8 µM. The gist of the method:
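After overnight seeding, SBE-bla HEK 293T cells are dosed with compounds in DMSO and kept 5 hr at 37 C, 5% CO2. LiveBLAzer-type FRET substrate is then applied for 2 hr at room temperature.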

Assay [7] in a line: Human pregnane X receptor (PXR) small molecule agonists, qHTS cell viability counter screen (AID 1346977). Note: nearly all actives have a fitted effect of over 50% in size. To be noted: PXR-Luc HepG2 viability, CellTiter-Fluor, 24 h; series mostly up to 92.4 µM. The method, boiled down: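 Viability counter screen: CellTiter-Fluor signal in PXR-Luc HepG2 cells, 24hr compound exposure, 37C, 5% CO2.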
Assay [8] can be described thus: Caspase-3/7 induction in HepG2 cells by small molecules, qHTS assay (AID 1346978). Note: nearly all actives have a fitted effect of over 15% in size. To be noted: HepG2 caspase-3/7 activation, Caspase-Glo luminescence, 17 h; series mostly up to 92.4 µM. The method, boiled down: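 Wild-type HepG2 cells, 2,000/well, settled 5 hr at 37 C and 5% CO2, then compound-treated for 17 hr; caspase-3/7 activity read by luminescent Caspase-Glo 3/7 after 30 min at room temperature.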

Assay [9] is described as follows: Caspase-3/7 induction in CHO-K1 cells by small molecules, qHTS cell viability counter screen (AID 1346979). Note: nearly all actives have a fitted effect of over 35% in size. Note: potency is the fitted concentration of half-maximal effect. To be noted: CellTiter-Fluor fluorescence, 17 h; series mostly up to 92.4 µM. The gist of the method:
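Viability readout by fluorescence (CellTiter-Fluor) on wild-type CHO-K1 cells exposed for 16hr at 37C and 5% CO2 to compounds delivered in DMSO; reagent incubated 1hr before reading.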

Assay [10] in a line: Caspase-3/7 induction in CHO-K1 cells by small molecules, qHTS assay (AID 1346980). Note: nearly all actives have a fitted effect of over 15% in size. To be noted: CHO-K1 caspase-3/7 induction, Caspase-Glo luminescence, 17 h; series mostly up to 92.4 µM. The method, boiled down:
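Wild-type CHO-K1 cells exposed to compounds for 17hr at 37 C, 5% CO2. Caspase-3/7 activity then measured by Caspase-Glo 3/7 luminescence after 30min at room temperature.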

A short description of assay [11]: Caspase-3/7 induction in HepG2 cells by small molecules, qHTS cell viability counter screen (AID 1346981). Note: nearly all actives have a fitted effect of over 30% in size. To be noted: CellTiter-Fluor fluorescence, 17 h; series mostly up to 92.4 µM. The method, boiled down:
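Cell viability is measured as a cytotoxicity counter screen alongside the Caspase-Glo 3/7 readout in identical wells. Wild-type HepG2 cells are treated with test compounds for 16 hr at 37 C before CellTiter-Fluor addition and a 1-hr incubation.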

The target in assay [12] is Nuclear receptor subfamily 1 group I member 2 (Homo sapiens) (UniProt O75469). The assay can be described thus: Human pregnane X receptor (PXR) small molecule agonists, qHTS assay (AID 1346982). Note: nearly all actives have a fitted effect of over 35% in size. Note: potency is the fitted concentration of half-maximal effect. To be noted: PXR-Luc HepG2, CYP3A4 luciferase reporter, 24 h; series mostly up to 92.4 µM. The method, boiled down: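 Cells: HepG2 stably carrying PXR-Luc. Medium held 5% charcoal-stripped FBS. Compounds in DMSO added after 5 hr plating, incubated 24 hr, then luminescence quantified with ONE-Glo.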

The target of assay [13] is Cytochrome P450 2D6 (Homo sapiens) (UniProt P10635). The assay is described as follows: Cytochrome P450 Family 2 Subfamily D Member 6 (CYP2D6) small molecule antagonists: luciferase reporter qHTS assay (AID 1671196). Note: nearly all actives have a fitted effect of over 50% in size. Note: potency is the fitted concentration of half-maximal effect. To be noted: P450-Glo CYP2D6 enzyme assay, luciferin luminescence, 1 h; series mostly up to 115 µM. The method, boiled down:
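Enzyme and proluciferin substrate were first combined with test chemical for 10 min at room temperature. Adding NADPH regeneration solution started a 1 h reaction, stopped with luciferin detection reagent and read by luminescence 20 min later.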

Assay [14] can be described thus: qHTS assay to identify small molecule agonists of the TGF-beta/Smad signaling pathway - cell viability counter screen (AID 1346829). Note: top concentration of the series differs between compounds; nearly all actives have a fitted effect of over 45% in size. To be noted: SBE-bla HEK293T viability, CellTiter-Glo luminescence, 5 h; series mostly up to 76.8 µM. The method, boiled down: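 Same-well cytotoxicity: CellTiter-Glo added after the 2 hr room-temperature beta-lactamase substrate step, luminescence measured 30 min later; cells had 5 hr of compound at 37 C.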

Assay [15] addresses Thyrotropin-releasing hormone receptor (Homo sapiens) (UniProt P34981). The assay can be described thus: qHTS assay to identify small molecule antagonists of the thyrotropin-releasing hormone receptor (TRHR) signaling pathway (AID 1346877; active = well fitted inhibition curve with a large enough effect in the repeat runs, not every such curve was filed as active). To be noted: TRHR-HEK293, TRH-induced calcium fluorescence, antagonist mode; series mostly up to 51.3 µM. The method, boiled down: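 Antagonism is measured as suppression of the calcium response to 1 nM TRH in TRHR-HEK293 cells that have been dye-loaded for 2 h at 37 °C after overnight plating. Each compound is tested at 15 concentrations in triplicate.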

For assay [16] the target is unchanged. The assay is described as follows: qHTS assay to identify small molecule agonists of the thyrotropin-releasing hormone receptor (TRHR) signaling pathway (AID 1346891; calls by dose curve;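 note: HEK293 cells expressing TRHR with calcium dye readout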). To be noted: TRHR-HEK293 calcium fluorescence, agonist mode; series mostly up to 57.6 µM. The method, boiled down: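 Compounds were tested as agonists at 15 concentrations, in triplicate, on TRHR-Hek293 cells; calcium-sensitive dye fluorescence was recorded for 3 min following addition.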

Assay [17] in a line: qHTS assay to identify small molecule agonists of the estrogen receptor alpha (ER-alpha) signaling pathway in the presence of an antagonist - cell viability counter screen (AID 1259386).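 Note: cells exposed to compounds for 22 h at 37 °C before the viability read; nearly all actives have a fitted effect of over 30% in size.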 To be noted: VM7Luc4E2 viability, CellTiter-Fluor fluorescence, 22 h; series mostly up to 92.4 µM. The gist of the method:
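Cytotoxicity was measured in parallel with the ERE-luciferase agonist screen, in the same wells. The cells were VM7Luc4E2, which endogenously express ER-alpha, and treatment was with compounds plus 10.0nM ICI-182,780 for 22hr.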

In assay [18] the target is Nuclear receptor subfamily 1 group I member 2 (Rattus norvegicus) (UniProt Q9R1A7). The assay can be described thus: Rat pregnane X receptor (rPXR) activation by small molecules, qHTS assay (AID 1346983). Note: nearly all actives have a fitted effect of over 20% in size. To be noted: rPXR luciferase reporter cells, One-Glo luminescence, 24 h; max activation: hits give high values. The gist of the method:
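Cell-based rPXR activation assay: rPXR cells, 2,000 per well, rested 5hr at 37 C, then exposed to compounds in DMSO for 24 hr at 37 C. Luciferase activity read by One-Glo luminescence after 30 min at room temperature.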

Structures are written as SMILES. Values without a mark were called inactive. Records with an inconclusive call do not appear. Activity calls are given as the source filed them. Unless noted, calls come from the whole dose curve; as a rule, active = well fitted curve in the direction sought with a large enough effect in the repeat runs; inconclusive = weak or mixed curves; inactive = no such curve, though single readings can be large; an effect the other way counts as inactive or inconclusive.
% is set by controls: 0 for no effect and ±100 for the full control effect.

Chain of Thyrotropin-releasing hormone receptor (Homo sapiens) (P34981 whole entry, looked up): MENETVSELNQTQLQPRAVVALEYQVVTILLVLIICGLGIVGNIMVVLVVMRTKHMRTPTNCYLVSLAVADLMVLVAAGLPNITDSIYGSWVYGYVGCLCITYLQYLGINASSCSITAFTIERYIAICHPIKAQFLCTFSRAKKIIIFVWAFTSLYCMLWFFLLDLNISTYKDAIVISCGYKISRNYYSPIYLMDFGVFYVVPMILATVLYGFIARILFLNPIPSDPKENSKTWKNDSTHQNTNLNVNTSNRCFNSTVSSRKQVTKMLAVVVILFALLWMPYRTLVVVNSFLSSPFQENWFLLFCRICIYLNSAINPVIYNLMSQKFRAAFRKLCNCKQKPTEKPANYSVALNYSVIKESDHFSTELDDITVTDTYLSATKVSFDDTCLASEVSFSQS
Chain of Progesterone receptor (Homo sapiens) (P06401 whole entry, looked up): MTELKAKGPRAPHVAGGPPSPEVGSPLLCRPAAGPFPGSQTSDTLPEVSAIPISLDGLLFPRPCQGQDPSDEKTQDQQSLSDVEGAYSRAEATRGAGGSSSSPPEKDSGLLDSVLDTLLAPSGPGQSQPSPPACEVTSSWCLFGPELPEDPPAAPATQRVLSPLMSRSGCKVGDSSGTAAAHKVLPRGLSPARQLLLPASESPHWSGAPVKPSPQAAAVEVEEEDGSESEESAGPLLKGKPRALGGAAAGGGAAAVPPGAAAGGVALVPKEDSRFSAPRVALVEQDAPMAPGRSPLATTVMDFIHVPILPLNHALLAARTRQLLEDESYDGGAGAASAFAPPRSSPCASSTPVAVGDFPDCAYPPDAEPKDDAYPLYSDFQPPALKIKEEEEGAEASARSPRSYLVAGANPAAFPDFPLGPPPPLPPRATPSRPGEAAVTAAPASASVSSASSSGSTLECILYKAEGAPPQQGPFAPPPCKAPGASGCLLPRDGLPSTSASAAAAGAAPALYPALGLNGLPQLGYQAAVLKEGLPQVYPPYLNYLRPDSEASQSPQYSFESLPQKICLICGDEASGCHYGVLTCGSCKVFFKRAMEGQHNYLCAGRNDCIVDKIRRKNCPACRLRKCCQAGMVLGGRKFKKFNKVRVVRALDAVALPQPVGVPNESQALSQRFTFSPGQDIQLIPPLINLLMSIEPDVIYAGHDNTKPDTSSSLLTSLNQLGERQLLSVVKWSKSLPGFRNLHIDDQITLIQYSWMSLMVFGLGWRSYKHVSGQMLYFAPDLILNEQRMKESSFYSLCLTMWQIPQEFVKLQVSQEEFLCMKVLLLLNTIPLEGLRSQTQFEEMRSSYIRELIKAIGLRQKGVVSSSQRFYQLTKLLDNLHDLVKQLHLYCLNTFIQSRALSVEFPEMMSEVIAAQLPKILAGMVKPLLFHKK
Chain of Nuclear receptor subfamily 1 group I member 2 (Homo sapiens) (O75469 whole entry, looked up): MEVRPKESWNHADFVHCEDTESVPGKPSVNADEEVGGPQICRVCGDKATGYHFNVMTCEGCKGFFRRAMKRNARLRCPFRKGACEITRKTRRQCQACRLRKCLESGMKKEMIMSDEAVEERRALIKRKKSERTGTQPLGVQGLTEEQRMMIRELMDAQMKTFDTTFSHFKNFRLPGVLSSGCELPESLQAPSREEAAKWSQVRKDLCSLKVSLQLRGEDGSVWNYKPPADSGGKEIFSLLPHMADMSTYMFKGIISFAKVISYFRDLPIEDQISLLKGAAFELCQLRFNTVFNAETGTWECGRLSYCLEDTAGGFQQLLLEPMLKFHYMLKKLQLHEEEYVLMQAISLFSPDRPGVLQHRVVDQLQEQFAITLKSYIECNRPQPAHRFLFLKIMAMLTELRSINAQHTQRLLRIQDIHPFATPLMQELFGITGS
Chain of Cytochrome P450 2D6 (Homo sapiens) (P10635 whole entry, looked up): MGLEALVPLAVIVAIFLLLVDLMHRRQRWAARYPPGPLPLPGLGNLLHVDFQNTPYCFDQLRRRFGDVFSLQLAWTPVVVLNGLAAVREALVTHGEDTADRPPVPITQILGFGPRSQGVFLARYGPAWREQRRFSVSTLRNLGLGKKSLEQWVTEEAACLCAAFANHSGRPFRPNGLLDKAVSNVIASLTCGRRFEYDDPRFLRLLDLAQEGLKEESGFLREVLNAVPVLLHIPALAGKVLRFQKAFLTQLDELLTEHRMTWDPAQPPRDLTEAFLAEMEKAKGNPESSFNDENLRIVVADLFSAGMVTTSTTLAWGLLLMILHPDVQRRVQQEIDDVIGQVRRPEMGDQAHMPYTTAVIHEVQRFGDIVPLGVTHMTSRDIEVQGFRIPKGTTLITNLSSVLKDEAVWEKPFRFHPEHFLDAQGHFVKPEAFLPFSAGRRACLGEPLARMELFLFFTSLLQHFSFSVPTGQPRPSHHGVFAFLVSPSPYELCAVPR
Chain of Nuclear receptor subfamily 1 group I member 2 (Rattus norvegicus) (Q9R1A7 whole entry, looked up): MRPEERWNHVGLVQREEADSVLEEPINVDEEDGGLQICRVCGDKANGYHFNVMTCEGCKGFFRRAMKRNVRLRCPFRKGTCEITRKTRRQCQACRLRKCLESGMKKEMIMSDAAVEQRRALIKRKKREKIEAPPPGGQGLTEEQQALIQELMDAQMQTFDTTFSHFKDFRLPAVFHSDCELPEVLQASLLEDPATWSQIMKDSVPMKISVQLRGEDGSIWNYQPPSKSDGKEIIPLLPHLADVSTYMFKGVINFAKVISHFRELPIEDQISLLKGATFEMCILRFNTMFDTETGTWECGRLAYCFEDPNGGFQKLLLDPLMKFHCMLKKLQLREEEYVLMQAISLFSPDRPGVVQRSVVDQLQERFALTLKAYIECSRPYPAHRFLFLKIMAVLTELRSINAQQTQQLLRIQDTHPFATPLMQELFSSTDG

As to `O=P(O)(OCc1ccccc1)OCc1ccccc1`, the Potency result in [1], in assay [2], in assay [3], in [4], in assay [5] and in assay [6] was “inactive” in each case. For the same compound, the Potency entry in assay [7], in [8], in assay [9], in [10], in assay [11] and in assay [12] was “inactive” throughout. Besides, in assay [13], the Potency result is “inactive”.
Turning to `CCOc1ccc(N)c([N+](=O)[O-])c1`, the Potency result in [1], in [3], in assay [4], in assay [5], in assay [6] and in assay [16] was “inactive” in each case. Further, the Potency entry in assay [7], in assay [8], in assay [10] and in [12] was “inactive” in each case. For the same compound, the compound was called inactive in assay [14] and in assay [15]. For the same compound, in assay [13], the Potency is 71 µM (active).
For the compound `O=C(OCCCCCCOC(=O)c1ccccc1)c1ccccc1`, the Potency result in assay [17], in assay [5], in assay [6], in assay [16], in assay [7] and in assay [9] was “inactive” throughout. In addition, the Potency result in [11], in assay [12] and in assay [13] was “inactive” each time. Moreover, the result in assay [15] was inactive.
Take `O=C1CCC(=O)O1`: the Potency entry in assay [1], in assay [2], in [3], in assay [4], in [5] and in assay [6] was “inactive” throughout. For the same compound, the Potency entry in assay [16], in assay [7], in [8], in assay [9], in [10] and in assay [11] was “inactive” throughout. Besides, in [12], the Potency entry was “inactive”. In addition, the result in [14] and in assay [15] was inactive.
Turning to `CNC(=O)CN(CCN(CCN(CC(=O)[O-])CC(=O)NC)CC(=O)[O-])CC(=O)[O-].O.[Gd+3]`, the Potency result in assay [1], in assay [2], in assay [3], in assay [4], in [5] and in assay [6] was “inactive” throughout. Besides, the Potency result in [16], in [7], in assay [8], in assay [10], in [11] and in [13] was “inactive” each time. The call in assay [14] and in assay [15] was inactive.
As for `CN(C)c1ccc(C(c2ccccc2)c2ccc(N(C)C)cc2)cc1`, the Potency entry in assay [1], in assay [3], in [4], in [5], in assay [6] and in [16] was “inactive” throughout. Moreover, the Potency entry in assay [8] and in [10] was “inactive” each time. Further, the Potency was 13.7 µM (active) in assay [2], 1.09 µM (active) in [9], 21.7 µM (active) in [12] and 31.7 µM (active) in assay [13]. Moreover, the outcome in assay [14] and in [15] was inactive.
For `CCN(CC)CCOC(=O)C(Cc1cccc2ccccc12)CC1CCCO1` (configuration not stated), the Potency entry in assay [1], in [2], in assay [3], in [5], in [6] and in assay [16] was “inactive” throughout. The Potency entry in [8], in [9], in [10] and in assay [11] was “inactive” each time. Moreover, the compound was classed as inactive in assay [14] and in assay [15]. Moreover, the max activation in [18] is 10.4%. The Potency in assay [13] was 2.75 µM (active).
With `CC[N+]1(CC)CCC(=C(c2ccccc2)c2ccccc2)C1C` (configuration not stated), the Potency result in [1], in assay [3], in assay [4], in assay [5], in assay [6] and in assay [7] was “inactive” throughout. Besides, the Potency entry in assay [8], in [9] and in assay [11] was “inactive” each time. Moreover, the outcome in assay [14] was inactive. Besides, the Potency in assay [13] was 1.74 µM (active).
Turning to `Cc1ccc(C(C)OC(=O)C2(C)CCC(C(=O)O)C2(C)C)cc1` (configuration not stated), the Potency entry in assay [1], in [3], in [4], in assay [5], in assay [6] and in assay [7] was “inactive” each time. Moreover, the Potency entry in assay [8], in assay [9], in assay [10], in [11], in assay [12] and in assay [13] was “inactive” in each case. Also, the compound was classed as inactive in assay [14].

For the origin of these results see PubChem BioAssay (Tox21).
